What is called inhibition is the relative decrease from the control value, in per cent.

SMILES strings stand for the structures. About 2,300 (0.64%) of roughly 360,000 compounds were called active. What follows is part of a selection rich in actives, with near analogues and random picks from the rest. Values without a mark were called inactive. Rule as the data show it: active = inhibition mostly above about 40% (no sharp cut-off); inactive = mostly below about 27%.

Sentrin-specific protease 8 (Homo sapiens), sequence (Q96LD8 whole entry, looked up): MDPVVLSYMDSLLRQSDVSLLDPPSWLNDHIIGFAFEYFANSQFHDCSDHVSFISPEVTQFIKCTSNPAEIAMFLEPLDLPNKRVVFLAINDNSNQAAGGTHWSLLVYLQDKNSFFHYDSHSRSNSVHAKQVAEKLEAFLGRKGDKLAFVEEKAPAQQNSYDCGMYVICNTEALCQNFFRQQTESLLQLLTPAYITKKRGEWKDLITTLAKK

This assay has as its target Sentrin-specific protease 8 (Homo sapiens) (UniProt Q96LD8). In words: human SENP8 protease inhibitors, primary screen, biochemical, fluorescence, Nedd8 protein substrate, uHTS (AID 602440). The note with it: recombinant SENP8, Nedd8 substrate fluorescence; at 20 µM; active compounds read high.
Consider `Cn1cccc1C(=O)N1CCc2ccccc2C1`, for which the inhibition was -0.8%.
The result for `CCOC(=O)C1CCCN(C(=O)c2ccc(C)c(F)c2)CC1` (stereo unspecified) reads 40.6% (active).
`Cn1c2ccccc2n2c(=O)c(=O)n(CC(=O)c3ccc(F)cc3)nc12`: the inhibition was -7.8%.
Under `CN(CC(=O)Nc1ccccc1Cl)C(=O)c1ccccc1SCC(=O)N1CCCC1` stands 3.2%.
The result for `O=C(NC1CCN(S(=O)(=O)c2ccc(F)cc2)CC1)c1ccccc1` reads 15.3%; that for `Cc1ccc(NC(=O)CN(C)C(=O)c2cccc(S(=O)(=O)N3CCCC3)c2)cc1`, 18.7%; that for `C[C@H]1CN([C@@H](C)CO)C(=O)CCCn2cc(nn2)CO[C@@H]1CN(C)S(=O)(=O)c1ccc(-c2ccccc2)cc1`, 12.7%.
The result for `O=[N+]([O-])c1ncc(Br)cc1Nc1ccccc1` reads 22.6%; that for `CC1(C(=O)Nc2cccc3c2CCCC3)CCN1C(=O)CCc1ccc(Cl)cc1Cl` (stereo unspecified), 10.4%; that for `CC(C)C[C@@H](CO)N1CCN(Cc2ccc(O)cc2)CCC1=O`, -5%.
On to `O=C1CC(Cc2ccc(Cl)cc2)C(=O)N1c1cc(Cl)ccn1` (stereo unspecified), for which the inhibition is 9.6%.
Regarding `Cc1ccc(NC(=O)COC(=O)CN2CCSC2=O)cc1F`, the inhibition is 14.3%.
Under `COc1ccc2c(Cl)c(-c3nnco3)sc2c1` stands -37.1%; under `Cc1cc([N+](=O)[O-])ccc1NCc1cccc([N+](=O)[O-])c1`, 29.2%; under `O=[N+]([O-])c1ccc(COc2ccccc2CN2CCOCC2)cc1`, -0.2%.
The result for `CC(=O)NC(CC(=O)Nc1nccs1)c1ccccc1` (stereo unspecified) reads 20.4%; that for `Cc1cccc(OCC(=O)NC(=S)Nc2ccccc2N2CCOCC2)c1`, 43.3% (active).
Under `CS(=O)(=O)N1CCN(c2ccc(C(=O)NC3C4CC5CC(C4)CC3C5)cc2[N+](=O)[O-])CC1` (stereo unspecified) stands 13.8%; under `COc1ccc(NC(=O)CN(C)C(=O)c2ccc(NC3CC3)c([N+](=O)[O-])c2)cc1`, 33.7%; under `CC(C)c1ccc(S(=O)(=O)N2CCN(C(=O)c3ccc(N4CCCC4)c([N+](=O)[O-])c3)CC2)cc1`, 11.9%.
Regarding `CCc1ccccc1NC(=O)[C@@H]1CCC(=O)N1C1OC(=O)c2c1ccc(OC)c2OC` (stereo partly specified), the inhibition was 58.1% (active).
For the molecule `Nn1cnnc1N/N=C/c1cc([N+](=O)[O-])c(Cl)cc1Cl`, the inhibition was 51.7% (active).
The result for `CCNc1nc(N)nc(Oc2ccc(OCC)nn2)n1` reads 6.3%; that for `CC1(C)Cc2cccc(OCC(N)=O)c2O1`, 20.9%; that for `CCN(CC(=O)NC1CCS(=O)(=O)C1)S(=O)(=O)c1ccccc1` (stereo unspecified), 3.6%.
With `O=[N+]([O-])c1ccc(C=Nc2ccc(Cl)cc2Cl)s1`, the inhibition was 69% (active).
Under `COc1ccc(OC)c(NC(=O)c2cccc(S(=O)(=O)N3CCN(C(C)=O)CC3)c2)c1` stands 13.3%; under `CC(=O)Nc1ccc(S(=O)(=O)N2CCC(NC(=O)c3ccccc3)CC2)cc1`, 9%; under `COc1cccc(N2CC(C(=O)NCc3n[nH]c(=O)c4ccccc34)CC2=O)c1` (stereo unspecified), -0.8%.
Under `COC(=O)C1=C(C(=O)OC)[C@@H]2N(C)c3ccccc3[C@@]23C[C@@H](C(=O)OC)N(C(=O)c2ccco2)C3=N1` stands 3.7%; under `CC(C)[C@H](NC(=O)N1CC(=O)Nc2ccccc21)C(=O)N[C@@H](Cc1c[nH]c2ccccc12)C(=O)O`, 57.9% (active); under `O=C(NNc1nc(N2CCCC2)nc(N2CCCC2)n1)c1ccccc1`, 5.2%.
Under `CNC(=O)C[C@H]1C(=O)N(Cc2ccccc2)C[C@@H]1CSC` stands -6.3%; under `CC(=O)NS(=O)(=O)c1ccccc1`, 0.5%.
`Cc1cc([N+](=O)[O-])c(NC2CCCCC2)c([N+](=O)[O-])c1`: the inhibition was 45.6% (active).
The result for `CN(C)S(=O)(=O)c1ccc(C(=O)NCC2(N3CCOCC3)CCCCC2)cc1` reads 5.2%; that for `Cn1c(N)c(C(=O)COC(=O)C23CC4CC(CC(C4)C2)C3)c(=O)n(C)c1=O`, 12%; that for `Cc1ccc(NS(=O)(=O)c2ccc3c(c2)oc(=O)n3C)c(C)c1`, 12.2%.
Take `C[C@H]1CN([C@@H](C)CO)C(=O)CCCn2cc(nn2)CO[C@@H]1CN(C)S(=O)(=O)c1ccc(-n2cccn2)cc1`: the inhibition was 8.3%.
The result for `Cc1n[nH]c(C)c1S(=O)(=O)N1CCCC(C(=O)Nc2ccc(Br)cc2)C1` (stereo unspecified) reads 13.4%; that for `CC(=O)NC(CC(=O)O)c1ccc(F)cc1` (stereo unspecified), -2%; that for `Oc1cccc(C2c3[nH]c4ccccc4c3CCN2Cc2cnn(-c3ccccc3)c2)c1` (stereo unspecified), -56.9%.
The result for `CN(Cc1ccccc1)C(=O)CCNC(=O)Cn1cnc2ccccc2c1=O` reads 16.4%; that for `O=C(c1ccccc1)N1CCN(c2ccc([N+](=O)[O-])c(NCc3ccco3)c2)CC1`, 41.8% (active); that for `CC(C)C[C@H](NC(=O)N1CC(=O)Nc2ccccc21)C(=O)N[C@H](Cc1ccccc1)C(=O)O`, 28.1%.
As for `Cn1nc(C(F)(F)F)cc1-c1ccc(/C=C(\C#N)C(=O)c2cccc(C(F)(F)F)c2)s1`, the inhibition is -159%.
Under `Nc1ccc2nc3c(=O)[nH]c(=S)[nH]c3nc2c1` stands 46.9% (active).
Under `O=C1[C@@H](c2ccccc2)[C@@H](c2ccccc2)N1c1cccnc1` stands -26.4%; under `Cc1nn(Cc2ccc(Cl)cc2)c(Cl)c1/C=N/NC(=O)CNc1ccccc1F`, 7.1%.
On to `Cc1cc(C)cc(NC(=O)CCN2C(=O)c3ccccc3C2=O)c1`, for which the inhibition was 8.2%.
Take `CCn1c(CNC(=O)c2cc(OC)c(OC)c(OC)c2)cc2cc(C)ccc21`: the inhibition is -19.2%.
The result for `CCc1ccc(-c2nnn(Cc3nc4ccccc4s3)n2)cc1` reads 14%; that for `COC(=O)N(C)C[C@@H]1OCc2cnnn2CCCC(=O)N([C@@H](C)CO)C[C@@H]1C`, 18.6%.
Under `C#CCOc1ccccc1/C=C1/C(=O)ON=C1C` stands 13.5%.
With `CC(C)N(C(=O)Cn1cc(S(=O)(=O)CC(=O)N2CCOCC2)c2ccccc21)C(C)C`, the inhibition is 5.7%.
Under `COC(=O)Cn1c(=NC(=O)c2cc(OC)c(OC)c(OC)c2)sc2cc(OC)ccc21` stands -398%.
The result for `CCCCN(CC(=O)NC(C)(C)C)C(=O)C(=O)Nc1ccc2c(c1)OCCO2` reads 17%; that for `CN(C)S(=O)(=O)c1cc(C(=O)Nc2ccn(C)n2)c(Cl)cc1Cl`, 19.3%; that for `CCN=C1SC(CC(=O)Nc2ccc(C)cc2)C(=O)N1CC` (stereo unspecified), 40.5% (active).
The result for `CC(C(=O)NC1CCCC1)N1CCN(S(=O)(=O)c2ccccc2Cl)CC1` (stereo unspecified) reads 7.4%; that for `CCN(CC)C(=O)CCC(=O)Nc1ccc(C(=O)OC)cc1`, 51.9% (active).
Consider `Cn1c(=O)[nH]c(=O)c2c1nc(CN(Cc1ccccc1)Cc1ccccc1)n2CCN1CCOCC1`, for which the inhibition was 17.1%.
Under `CC(C)N(C(=O)[C@H]1C[C@H](CC(=O)NC(C)(C)C)C(=O)N2CCc3c([nH]c4ccc(Cl)cc34)[C@]12C)C(C)C` stands 19%.
Under `C[C@@H](O)c1nc2ccccc2n1N` stands 19%.
Turning to `CC(C)CCNC(=O)C1CCC(CNc2c(N3CCC(C)CC3)c(=O)c2=O)CC1` (stereo unspecified), the inhibition is 42.8% (active).
`O=C(COC(=O)c1ccc2ncsc2c1)Nc1ccc(Cl)cc1`: the inhibition is -18.6%.
The result for `Cc1ccc(-n2nc3c(=O)n(C(C)C(=O)NCc4ccc5c(c4)OCO5)nc(C)c3c2C)cc1` (stereo unspecified) reads 3.2%.
`CCN1CCC2(CC1)N=C(c1ccc(F)cc1)C(=S)N2C(=O)c1ccc(C)cc1`: the inhibition is 48.7% (active).
Under `COC(=O)C1=C(C)NC(=S)NC1c1ccc(OCC(=O)N2CC(C)OC(C)C2)c(OC)c1` (stereo unspecified) stands 3.3%; under `Cc1ccc2[nH]cc(CCCN3C(=O)c4ccccc4C3=O)c2c1`, 8.9%; under `Cc1cccc2nc(CNc3ccc(F)cc3)cn12`, -86.7%.
Under `CC(C)Cc1nnc(NC(=O)CCNC(=O)c2ccccc2Cl)s1` stands 8.4%; under `CC1(C)CC(=O)C(N=Nc2ccc(S(=O)(=O)N3CCCCCC3)cc2)=C(O)C1`, 41% (active); under `CCn1cc(C(=O)N2CC(C)CC(C)C2)c(=O)c2cc(S(=O)(=O)N3CCCC3)ccc21` (stereo unspecified), 11.3%.
Turning to `CCC(C)[C@H](NC(=O)N1c2ccccc2NC(=O)[C@@H]1C(C)C)C(=O)N[C@@H](Cc1ccccc1)C(=O)O` (stereo partly specified), the inhibition is 53.4% (active).
The result for `CC(C)(C)n1c(=O)[nH]c2c(c1=O)CCC2` reads 16.6%; that for `CCCCn1c(N)c(N(CC(C)C)C(=O)c2ccc(Br)o2)c(=O)[nH]c1=O`, -3.8%; that for `COC(=O)[C@]12CCCCC=C1N(CCC1=CCCCC1)C(=O)[C@H](CC(=O)NCC1CCCCC1)C2`, 10.5%.
The result for `COc1ccc(C(=O)c2c3ccc([N+](=O)[O-])cc3[n+]([O-])n2CCCN)cc1` reads 48.4% (active); that for `COc1cc(C(=S)N2CCOCC2)cc(OC)c1OC(=O)c1ccc([N+](=O)[O-])cc1[N+](=O)[O-]`, 11.9%.
Under `C[C@H](NC(=O)c1ccccc1Cl)C(=O)OCC(=O)N1CCN(c2ccccc2)CC1` stands 12.8%; under `CCCCNS(=O)(=O)CCNCc1ccccc1OC`, 5.2%; under `COc1ccc2c(C(=O)c3ccc(C)cc3)n(CCC(N)=O)[n+]([O-])c2c1`, 2.6%.
For the molecule `COc1ccc(CN2CN(C(C)C)CSC2=S)cc1`, the inhibition is 6.1%.
Under `OC(c1ccccc1)C(CN1CCOCC1)c1ccccc1` (stereo unspecified) stands 9.9%; under `CN(C)C(=O)c1cccc(-c2cnc3c(NC=O)cc(-c4ccc(C(=O)N5CCOCC5)cc4)cn23)c1`, -177%.
In the case of `CCn1c(O)c(N=NC2=NC(=O)CS2)c2cc(C)ccc21`, the inhibition is 46.9% (active).
The result for `Cc1ccc(NC(=O)CCN2C(=O)c3ccccc3C2=O)cc1C` reads 14.4%; that for `Cc1ccccc1N1CCN(S(=O)(=O)c2ccc3ccccc3c2)CC1`, 12.3%; that for `O=P(O)(CP(=O)(c1ccccc1)c1ccccc1)c1ccccc1O`, 41.1% (active).
The result for `O=C(Nc1ccccc1C(F)(F)F)N1CCCC1c1cccnc1` (stereo unspecified) reads 6.2%.

(Values after PubChem BioAssay AID602440 (Sanford-Burnham Center for Chemical Genomics, 2012).)
